Vaccinia Venus: qHTS for Stage-Specific Inhibitors of Vaccinia Orthopoxvirus: Venus Reporter Primary qHTS; Vaccinia virus Venus reporter expression, fluorescence; Potency, µM (top dose mostly 36.5 µM), inactives show at the highest dose activity change, negative = inhibition, hits mostly inhibitors; 330,000 tested, 0.46% active; AID 720580, 2013; calls by dose curve; tested in A549 cells; further: nearly all actives have a fitted effect of over 30% in size
Pf growth 96h: Primary qHTS for delayed death inhibitors of the malarial parasite plastid, 96 hour incubation | P. falciparum luciferase reporter growth, 96 h | Potency, µM (top dose mostly 28.7 µM), for inactives: at the highest dose activity change, negative = inhibition, hits mostly inhibitors | 320,000 tested, 6.9% active | AID 504834, 2011
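P. falciparum expressing integrated firefly luciferase grown in erythrocytes (2% hematocrit, 0.05% parasitemia final) with compounds for 96 hours at 37 C, 5% CO2. Growth inhibition read as loss of luminescence after adding luciferase detection reagent.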
AMA1-RON2 inh: qHTS for Inhibitors of AMA1-RON; Towards Development of Antimalarial Drug Lead: Primary Screen. Plasmodium falciparum AMA1 (3D7) - RON2 peptide interaction. AlphaScreen AMA1-biotinylated RON2 peptide binding. Potency, µM (titrated, usually from 58.2 µM), inactives show top-dose activity change, negative = inhibition, usual class: inhibitors. 360,000 tested, 0.2% active. AID 720542, 2013;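 further: 0% = vehicle wells and -100% = peptide control; nearly all actives have a fitted effect of over 45% in size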
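AMA1 (3D7) with his tag at 25 nM final met compounds first, then biotinylated RON2 peptide at 25 nM; detection used donor plus acceptor beads, 10 µg/mL apiece, read by AlphaScreen after 30 min at room temperature.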
Pf growth 48h: Primary qHTS for delayed death inhibitors of the malarial parasite plastid, 48 hour incubation | P. falciparum luciferase growth in erythrocytes, 48 h | Potency, µM (top dose mostly 28.7 µM), inactives show at the highest dose activity change, negative = inhibition, usual class: inhibitors | 310,000 tested, 5.9% active | AID 504832, 2011
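Luminescence readout; reporter = integrated firefly luciferase in P. falciparum. RBC culture at 2% hematocrit, 0.1% parasitemia final, 37 C/5% CO2; decreased signal taken as growth inhibition.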
VACV mCherry inh: qHTS for Stage-Specific Inhibitors of Vaccinia Orthopoxvirus: mCherry Reporter Primary qHTS | Vaccinia virus mCherry reporter infection, fluorescence | Potency, µM (doses to about 36.5 µM), for the others: at the top dose activity change, negative = inhibition, usual class: inhibitors | 310,000 tested, 0.63% active; calls by dose curve; tested in A549 cells; further: nearly all actives have a fitted effect of over 35% in size
Starred values were filed as active, the others as inactive; [ ] = remark or other dose. Compounds with a hit are over-represented: about 8.7% of the library has one in this group of screens. Unless noted, the call rests on the fitted dose curve; in most records, active means well fitted curve in the direction sought with a large enough effect; inconclusive means small, poorly fitted or top-dose-only effect, or another doubt; inactive means no such curve, though single readings can be large; an effect the other way counts as inactive or inconclusive. Unless noted, on the % scale 0 is the no-effect control and ±100 the full control effect; potency means the concentration at half of the fitted maximal effect.

Results for COCc1c(C(=O)NC2CCCC2)cnn1-c1nccc(-c2ccco2)n1 ?
Vaccinia Venus: -9.3%; VACV mCherry inh: -14.0%

Results for O=C(C[n+]1cccc(CNC(=O)c2ccc(OC(F)F)cc2)c1)Nc1ccccc1Cl ?
Vaccinia Venus: -15.9%; Pf growth 96h: inconclusive; AMA1-RON2 inh: -11.9%; Pf growth 48h: 13.1µM*; VACV mCherry inh: -13.2%

What do the screens show for `CCOc1ccc(C2C(C(N)=O)=C(C)Nc3nc(SCc4ccccc4F)nn32)cc1` (configuration not stated)?
Vaccinia Venus: 6.8%; VACV mCherry inh: -11.1%

How did COc1cc2c(cc1OC)CN(c1nc(-c3cccnc3)nc3ccccc13)CC2 do in these assays?
Vaccinia Venus: -29.8%; Pf growth 96h: 11.7µM*; AMA1-RON2 inh: inconclusive; Pf growth 48h: inconclusive; VACV mCherry inh: -25.3%

How did CCCCn1c(N)c(N(CC(C)C)C(=O)C2CCN(S(=O)(=O)c3ccc(Cl)cc3)CC2)c(=O)[nH]c1=O do in these assays?
Vaccinia Venus: -10.9%; Pf growth 96h: 9.28µM*; AMA1-RON2 inh: 8.4%; Pf growth 48h: 9.28µM*; VACV mCherry inh: -0.5%

Results for O=Cc1c(Sc2ccccc2)nc2ccccn2c1=O ?
Vaccinia Venus: -23.0%; Pf growth 96h: 7.38µM*; AMA1-RON2 inh: 1.9%; VACV mCherry inh: inconclusive

Results for Cc1nc2c3ccccc3nc(NNC(=O)CCC(=O)N3CCN(c4cccc(Cl)c4)CC3)n2n1 ?
Vaccinia Venus: -3.6%; VACV mCherry inh: -10.3%

What do the screens show for `COc1ccc(N(CC(=O)NCCSCc2ccco2)S(=O)(=O)c2ccccc2)cc1Cl`?
Vaccinia Venus: -15.9%; Pf growth 96h: inconclusive; AMA1-RON2 inh: -5.1%; Pf growth 48h: 11.7µM*; VACV mCherry inh: -18.3%

Results for CCc1ccc(C2CC(=O)c3c([nH]c(C(=O)OC4CCCC4)c3C)C2)cc1 (configuration not stated) ?
Vaccinia Venus: -4.9%[7.34 µM]; VACV mCherry inh: -2.7%[7.34 µM]

What do the screens show for `CCN(CC(O)Cn1c2ccccc2c2ccccc21)S(=O)(=O)c1ccc(F)cc1` (configuration not stated)?
Pf growth 96h: 13.1µM*; AMA1-RON2 inh: -7.2%

How did O=S(=O)(c1ccc(Cl)cc1)N1CCN(c2nc(-c3ccccc3)nc3ccccc23)CC1 do in these assays?
Vaccinia Venus: -11.5%; VACV mCherry inh: -19.3%

How did CCCNC(=O)c1nc2ncc(Br)cn2n1 do in these assays?
Pf growth 96h: 13.1µM*; AMA1-RON2 inh: 8.0%; Pf growth 48h: 25.9%

How did Cc1ccc(S(=O)(=O)c2c(N)n(CCC(C)C)c3nc4ccccc4nc23)cc1 do in these assays?
Pf growth 96h: 13.1µM*; AMA1-RON2 inh: 20.5%

What do the screens show for `CC(c1ncncc1F)[C@](O)(Cn1cncn1)c1ccc(F)cc1F` (some centres not stated)?
Pf growth 96h: inconclusive; Pf growth 48h: -11.1%

Results for Cc1ccc(S(=O)(=O)c2nc(S(=O)(=O)c3ccc(C)cc3)c(N3CCN(CCO)CC3)s2)cc1 ?
Pf growth 96h: -31.0%; AMA1-RON2 inh: 5.0%; Pf growth 48h: 5.22µM*

Results for COc1ccc(NS(=O)(=O)c2ccc3c(c2)n(C)c(=O)c(=O)n3C)cc1Cl ?
Vaccinia Venus: 0.0%; VACV mCherry inh: -9.2%

Results for Cc1cc(C(=O)Oc2cccnc2)ccc1[N+](=O)[O-] ?
Vaccinia Venus: -12.3%; Pf growth 96h: 3.7µM*; AMA1-RON2 inh: -16.7%; Pf growth 48h: 5.2%; VACV mCherry inh: -1.9%

How did O=C(c1ccc(Br)cc1)C(CN1CCOCC1)c1ccccc1 (configuration not stated) do in these assays?
Vaccinia Venus: -18.9%; Pf growth 96h: inconclusive; AMA1-RON2 inh: 19.6%; Pf growth 48h: -0.2%; VACV mCherry inh: inactive

What do the screens show for `Cc1ccnc2c(Cl)cccc12`?
Vaccinia Venus: -10.6%; VACV mCherry inh: -14.1%

How did Cn1c(=O)c(=O)n(C)c2cc(S(=O)(=O)Nc3ccc4c(c3)OCCO4)ccc21 do in these assays?
Pf growth 96h: 35.9%; AMA1-RON2 inh: 0.0%; Pf growth 48h: 3.29µM*

What do the screens show for `CC(C)COc1cccc(C(=O)Nc2ccc(-c3nc4ncccc4o3)cc2)c1`?
Vaccinia Venus: -14.6%; VACV mCherry inh: inactive

What do the screens show for `S=C(S)N1CCNCC1`?
Pf growth 96h: -26.2%; Pf growth 48h: -1.3%

How did CCOc1ccccc1-c1noc(CSc2nnc(-c3ccccc3)n2-c2cccc(C)c2)n1 do in these assays?
Vaccinia Venus: -10.9%; VACV mCherry inh: -17.3%

Results for CC1=C(C)/C(=N\OS(=O)(=O)c2ccccc2)C=CC1=O ?
Vaccinia Venus: inconclusive; Pf growth 96h: 13.1µM*; AMA1-RON2 inh: inconclusive; VACV mCherry inh: inconclusive

Results for Cc1cccc(Cn2c(C)c(CNC3CCCCC3)c(C(=O)O)c2C)c1 ?
Vaccinia Venus: -4.5%; VACV mCherry inh: 4.2%

What do the screens show for `O=C(CSc1nnc(Cn2c(=O)sc3ccccc32)n1-c1ccccc1)N1CCCC1`?
Pf growth 96h: inconclusive; AMA1-RON2 inh: -4.0%; Pf growth 48h: -0.5%

What do the screens show for `CCN(CC)C(=O)COc1ccc2c(c1)C(=O)CC(C)(C)O2`?
Pf growth 96h: 9.28µM*; AMA1-RON2 inh: 3.7%; Pf growth 48h: -13.1%

Results for CCOC(=O)n1c(=O)oc2cc(S(=O)(=O)N3CCOCC3)ccc21 ?
AMA1-RON2 inh: 1.0%; Pf growth 48h: 14.8%

Results for Cc1ccc(N(CC(=O)NCc2ccc(F)cc2)S(=O)(=O)c2cccs2)cc1 ?
Vaccinia Venus: -17.1%; Pf growth 96h: 4.65µM*; AMA1-RON2 inh: -1.9%; VACV mCherry inh: -2.5%
